Pf growth 48h – inhibits P. falciparum growth in the first generation, 48 h. P. falciparum luciferase growth in erythrocytes, 48 h. Potency, µM (series often up to 28.7 µM), for the others: at the top dose activity change, negative = inhibition, actives largely listed as inhibitors. 5.9% of 310,000 active. AID 504832; further: on the % scale 0 is the no-effect control and ±100 the full control effect
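Parasite viability was followed by luminescence of a genomically integrated firefly luciferase. Cultures held 0.1% parasitemia at 2% hematocrit (final), incubated under 5% CO2 at 37 C.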
Pf growth 96h – inhibits malaria parasite growth, 96 h; P. falciparum luciferase reporter growth, 96 h; Potency, µM (doses to about 28.7 µM), for inactives: at the highest dose activity change, negative = inhibition, hits mostly inhibitors; 6.9% of 320,000 active; further: on the % scale 0 is the no-effect control and ±100 the full control effect
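Erythrocytes infected with luciferase-expressing P. falciparum were dispensed at 2% hematocrit and 0.05% parasitemia (final), then incubated with compounds 96 hours at 37 C in 5% CO2. Luminescence after detection reagent addition reported growth.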
SARS PLP yeast – inhibitors of SARS-CoV papain-like protease in yeast; Potency, µM (series often up to 32.9 µM), without a hit: at the highest dose activity, positive = growth rescue, hits mostly activators; AID 485353; S. cerevisiae expressing SARS-CoV PLpro, growth rescue; 0.19% of 330,000 active; calls by dose curve; further: 0% is about no effect; nearly all actives have a fitted effect of over 55% in size
Sm TGR block – S. mansoni TGR enzyme inhibition; Potency, µM (series often up to 114 µM), for the others: top-dose activity change, negative = inhibition, usual class: inhibitors; AID 485364; Q962Y6; purified TGR, DTNB reduction, TNB absorbance 405 nm; 3% of 360,000 active; further: on the % scale 0 is the no-effect control and ±100 the full control effect; nearly all actives have a fitted effect of over 60% in size
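First, TGR (20 nM dispensed) and NADPH were mixed with compound. Second, a 15 min room-temperature incubation followed. Third, further NADPH and then DTNB were added to start the reaction. Finally, TNB absorbance was monitored kinetically.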
An asterisk follows results filed as active. The list is not random: actives were taken first. Their share in the collection is about 12%. Unless noted, the call rests on the fitted dose curve; in most records, active means well fitted curve in the direction sought with a large enough effect; inconclusive means small, poorly fitted or top-dose-only effect, or another doubt; inactive means no such curve, though single readings can be large; an effect the other way counts as inactive or inconclusive. Potency means the concentration at half of the fitted maximal effect.

COc1cc(OC)cc(C(=O)Nc2nc(CC(=O)NCc3ccccc3OC)cs2)c1 was read as Pf growth 48h inconclusive, Pf growth 96h inconclusive, SARS PLP yeast -3.0% and Sm TGR block 5.5%.
For Cc1ccc(CNCc2cc(Cl)ccc2O)cc1 the results were Pf growth 48h 2.94µM*, Pf growth 96h 7.38µM*, SARS PLP yeast 3.0% and Sm TGR block -9.6%.
Cc1ccc(NC(=O)CSc2nccn2C2CCCC2)cc1Cl was read as Sm TGR block -13.1%.
`Cn1c(N)c(C(=O)COC(=O)COc2cc(Cl)c(Cl)cc2Cl)c(=O)n(C)c1=O` gave SARS PLP yeast -14.2%.
COc1cccc(CN2CCC(Oc3ccc(C(=O)NCc4ccccn4)cc3)CC2)c1O was read as Pf growth 48h inconclusive, Pf growth 96h 6.57µM*, SARS PLP yeast 4.7% and Sm TGR block -3.4%.
For O=C(Nc1c(-c2ccccc2)nc2ccccn12)c1ccco1 the results were Pf growth 48h 38.6%, Pf growth 96h 72.5%, SARS PLP yeast 0.6% and Sm TGR block -0.3%.
For CNC[C@@H](Cc1ccccc1)NC[C@@H](CC1CCCCC1)NCCCc1ccccc1 the results were Pf growth 48h inconclusive, Pf growth 96h inconclusive, SARS PLP yeast -3.7% and Sm TGR block -18.3%.
Screening COc1ccc(OC)c(NC(=O)Cn2cc(C(=O)c3ccc(Cl)cc3)c(=O)c3cc(OC)ccc32)c1 returned Sm TGR block -13.9%.
`O=C(CS(=O)(=O)c1cccc2nsnc12)Nc1ccc(F)cc1F` gave Sm TGR block -32.0%.
O=C(c1ccc(Br)cc1)N1CCN(CCc2ccncc2)CC1 was read as Sm TGR block -0.1%.
For COc1ccc(C2C=C(c3ccccc3)Nc3nc(NC(=O)/C=C/c4ccc(Cl)cc4)nn32)cc1 (centres undefined) the results were Sm TGR block -3.2%.
CCOC(=O)C1CCCN(C(=O)c2ccc3c(c2)N(Cc2cccc(Cl)c2)C(=O)c2ccccc2S3(=O)=O)C1 (centres undefined) was read as Sm TGR block 9.7%.
`N#CC(C#N)=C1c2cc(S(=O)(=O)NCCO)ccc2-c2ccc(S(=O)(=O)NCCO)cc21` gave Pf growth 48h -12.1%, Pf growth 96h -19.8%, SARS PLP yeast 2.5% and Sm TGR block 4.47µM*.
Screening Cc1ccc(N(C)S(=O)(=O)c2ccc3[nH]c(=O)ccc3c2)cc1 returned Sm TGR block 11.9%.
`Cc1ccc(S(=O)(=O)N(CC(=O)NCCSCc2ccco2)c2ccc(F)cc2)cc1` gave Pf growth 48h inconclusive, Pf growth 96h inactive, SARS PLP yeast -0.4% and Sm TGR block 12.6µM*.
Screening O=C(NC(=S)Nc1ccc2c(c1)OCCO2)c1ccccc1 returned Pf growth 48h -10.4%, Pf growth 96h 15.5%, SARS PLP yeast -20.8% and Sm TGR block 8.91µM*.
Screening O=C(CN1C(=O)COc2ccc(S(=O)(=O)N3CCCC3)cc21)N1CCN(c2ccc(Cl)cc2)CC1 returned Sm TGR block 0.7%.
Screening CNC(=S)NNC(=O)c1sccc1OCc1cccc(C(F)(F)F)c1 returned Pf growth 48h inconclusive, Pf growth 96h 13.1µM*, SARS PLP yeast 2.0% and Sm TGR block 2.5%.
`Cc1cc(C)c(S(=O)(=O)N2CCN(C(=O)CCOc3ccccc3C)CC2)c(C)c1` gave Pf growth 48h 13.1µM*, Pf growth 96h inconclusive, SARS PLP yeast 0.4% and Sm TGR block -6.8%.
`COc1ccc(C(=O)NCC23C=CC(O2)C2C(=O)N(Cc4ccccc4)C(=O)C23)cc1` (centres undefined) gave Pf growth 96h 36.7%, SARS PLP yeast -30.5% and Sm TGR block 3.55µM*.
CN1CCC(N(C)C(=S)Nc2ccc(F)cc2)CC1 was read as Pf growth 48h 336.2%, Pf growth 96h 8.7%, SARS PLP yeast 2.4% and Sm TGR block -18.3%.
Fc1ccc(N2CCN(c3cnc4ccccc4n3)CC2)cc1 was read as Pf growth 96h 207.1%, SARS PLP yeast -2.1% and Sm TGR block -4.1%.
`COc1ccc(OC)c(/C=N/NC(=O)CSc2cc(C)nc3c(OC)cccc23)c1` gave Pf growth 48h -9.9%, Pf growth 96h 8.28µM*, SARS PLP yeast 0.5% and Sm TGR block 1.3%.
`CC1CN(c2nc3ccccn3c(=O)c2/C=C(\C#N)S(=O)(=O)c2ccccc2)CC(C)O1` (centres undefined) gave Pf growth 48h -12.3%, Pf growth 96h 63.4%, SARS PLP yeast 0.8% and Sm TGR block -7.9%.
For COC(=O)C1=C(C)N(c2cccc(OC)c2)C(=O)/C1=C\c1ccco1 the results were Pf growth 48h inconclusive, Pf growth 96h inconclusive, SARS PLP yeast 17.4% and Sm TGR block 35.5µM*.
Screening COc1ccc(S(=O)(=O)N2CCC(Cc3ccccc3)CC2)cc1C(N)=O returned Pf growth 48h 18.6%, Pf growth 96h inconclusive, SARS PLP yeast 0.0% and Sm TGR block 5.0%.
Cc1cc2oc(=O)cc(-c3ccccc3)c2c(C)c1-c1ccc(O)cc1 was read as SARS PLP yeast -78.4%.
For CN(C)S(=O)(=O)N1CCc2ccc(NC(=O)c3ccccc3Cl)cc2C1 the results were Pf growth 48h 4.5%, Pf growth 96h 5.86µM*, SARS PLP yeast 3.5% and Sm TGR block 9.7%.
`CC(=O)C(C(C)=O)c1c(Cl)c(O)c(O)c2c(C(=O)c3ccccc3)coc12` gave Pf growth 96h 2.62µM*, SARS PLP yeast -6.8% and Sm TGR block 2.51µM*.
`COc1ccc(CCNC(=O)COc2ccc(S(=O)(=O)NC3CCCCC3)cc2Cl)cc1OC` gave Pf growth 48h 11.7µM*, Pf growth 96h 10.4%, SARS PLP yeast 14.7% and Sm TGR block -10.5%.
For CC(C)c1ccc(S(=O)(=O)N2CCN(C(C)C(=O)N3CCCC3)CC2)cc1 (centres undefined) the results were Pf growth 48h inconclusive, Pf growth 96h 11.7µM*, SARS PLP yeast -9.4% and Sm TGR block -16.2%.
CCC1CN(C(=O)N2CCC(C(=O)NCc3cccc(F)c3)CC2)c2ccccc2O1 (centres undefined) was read as Pf growth 48h inconclusive, Pf growth 96h 9.28µM*, SARS PLP yeast 1.7% and Sm TGR block -3.0%.
